Assay results from PubChem BioAssay (NCATS).
Unmarked numbers belong to inactive results. Records with an inconclusive call do not appear. Where a call stands in place of a potency, no number is given. Calls of active or inactive are those of the source. Calls come from the whole dose curve; as a rule, active = well fitted curve in the direction sought with a large enough effect; inconclusive = small, poorly fitted or top-dose-only effect, or another doubt; inactive = no such curve, though single readings can be large; an effect the other way counts as inactive or inconclusive.

What was measured:
[1] = target: Glutathione peroxidase 1 (Homo sapiens) (UniProt P07203); experiment: Primary qHTS Assay for Inhibitors of Recombinant Selenoprotein Glutathione Peroxidase 1 (GPX1) (AID 1845191); note: nearly all actives have a fitted effect of over 65% in size; note: potency is the fitted concentration of half-maximal effect
Procedure, shortened: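 10 nM GPX1 + cpd, 30 min RT; start w/ 1 mM GSH, 0.5 mM cumene hydroperoxide, 0.5 mM NADPH, 100 nM GR, 0.01% BSA; buffer 50 mM Tris-HCl pH 7.5, 2 mM EDTA, 150 mM NaCl; Fl 340/450, 0 & 15 min.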

[2] = target: Phospholipid hydroperoxide glutathione peroxidase GPX4 (Homo sapiens) (UniProt P36969); experiment: Primary qHTS Assay for Inhibitors of Recombinant Selenoprotein Glutathione Peroxidase 4 (GPX4) (AID 1845192); note: nearly all actives have a fitted effect of over 65% in size; for activity change, negative = inhibition: series mostly up to about 50 µM
Procedure, shortened: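 NADPH consumption, followed by fluorescence at 340/450 nm between 0 and 15 min, reports GPX4 activity via coupled glutathione reductase (100 nM). Enzyme 200 nM was pre-exposed to compound 30 min; 0.5 mM cumene hydroperoxide and 1 mM GSH served as substrates.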

[3] = target: Luciferin 4-monooxygenase (Photinus pyralis) (UniProt P08659); experiment: Primary firefly luciferase (FLuc) qHTS assay for identification of artifact compounds. (AID 1845220); note: nearly all actives have a fitted effect of over 60% in size; note: potency is the fitted concentration of half-maximal effect; for activity change, negative = inhibition: series mostly up to about 54 µM
Procedure, shortened: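 FLuc 10 nM; luciferin 10 uM; ATP 10 uM; Tris-acetate pH 7.6, Mg-acetate 10 mM; 15 min RT preincubation; 5 min reaction; luminescence.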

[4] = Primary fluorescence-based thiol-reactive (MSTI) qHTS assay for identification of artifact compounds. (AID 1845221); note: nearly all actives have a fitted effect of over 65% in size; note: potency is the fitted concentration of half-maximal effect;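 for activity change, negative = thiol reactive: series mostly up to about 54 µM; thiol-reactive compounds lower the probe fluorescence signal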
Procedure, shortened: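 Thiol-reactive compounds detected by quenching of 4 uM MSTI fluorescence (525/598 nm) after 1 h room-temperature dark incubation in PBS pH 7.4, 2% DMSO. qHTS titration; percent inhibition Hill-fitted against Acetyl-MSTI/MSTI controls.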

[5] = system: Nanoluciferase (engineered Oplophorus gracilirostris luciferase); experiment: Primary Nanoluciferase (NLuc) qHTS assay for identification of artifact compounds. (AID 1845222);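 note: NLuc secreted into diluted conditioned medium of S16 cells; series mostly up to about 54 µM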
Procedure, shortened: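 NLuc from S16 cell medium (1:55) plus test compounds, 15 min, room temperature. Luminescence after Nano-Glo (1:100) addition, 5 min.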

[6] = Primary redox qHTS assay for identification of artifact compounds. (AID 1845223)
Procedure, shortened: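 Amplex Red (25 uM) and HRP (250 mU/mL) in HBSS, with compounds for 15 min, then 250 uM DTT for 30 min, room temperature, dark. Fluorescence 525/598 nm read; normalized to DMSO and 10 uM DA3003; Hill fit.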

Sequence of Phospholipid hydroperoxide glutathione peroxidase GPX4 (Homo sapiens) (P36969 whole entry, looked up): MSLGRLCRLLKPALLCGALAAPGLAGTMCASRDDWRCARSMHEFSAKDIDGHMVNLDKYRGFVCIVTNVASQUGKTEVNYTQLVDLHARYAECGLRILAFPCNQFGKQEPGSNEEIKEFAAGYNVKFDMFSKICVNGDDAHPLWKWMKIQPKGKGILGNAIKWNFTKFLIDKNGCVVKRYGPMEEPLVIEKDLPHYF
Sequence of Glutathione peroxidase 1 (Homo sapiens) (P07203 whole entry, looked up): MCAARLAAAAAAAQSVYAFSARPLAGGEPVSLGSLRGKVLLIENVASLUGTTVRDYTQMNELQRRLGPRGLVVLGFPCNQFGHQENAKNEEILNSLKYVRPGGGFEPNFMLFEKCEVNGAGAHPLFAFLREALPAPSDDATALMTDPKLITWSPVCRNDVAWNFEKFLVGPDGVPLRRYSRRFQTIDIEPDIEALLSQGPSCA

Compound	Potency [1]	Potency [2]	Potency [3]	Potency [4]	Potency [5]	Potency [6]	activity, negative = inhibition [1]	activity change, negative = inhibition [2]	activity change, negative = inhibition [3]	activity change, negative = thiol reactive [4]	activity, negative = inhibition [5]	redox activity (% of DA3003) [6]
CCCC1(CCC)CCC2(CCN(CCCN(CC)CC)C2)CC1	inactive	inactive	inactive	inactive	inactive	inactive						
CC12CCC(OC3OC(CO)C(O)C(O)C3OC3OC(CO)C(O)C(O)C3O)CC1CCC1C2CCC2(C)/C(=C3/COC(=O)C3)CCC12O (stereo not drawn)	inactive	inactive	inactive	inactive	inactive	inactive						
C=C1C(=O)O[C@H]2C1CCC(C)=C1C(=O)C=C(C)[C@@]12O (stereo partly drawn)	inactive	inactive	inactive	inactive	inactive	inactive						
COCCN(C(=O)c1cc(OC)c(OC)c(OC)c1)c1nc(-c2ccccc2)cs1	inactive	inactive	inactive	inactive	inactive	inactive						
CC(C)(O)C1Cc2c(ccc(C(=O)CCc3ccccc3)c2O)O1 (stereo not drawn)	inactive	inactive	0.294 µM (active)	inactive	inactive	inactive						
O=C(NC1(c2ccccc2)CC1)c1c(CN2CCC(N3CCCCC3)CC2)c(-c2cccc(C(F)(F)F)c2)nc2cc(Br)ccc12	inactive	inactive	inactive	inactive	inactive	inactive						
CCC(C)C1NC(=O)C(Cc2ccccc2)NC(=O)C(CCCCCC(=O)C(O)CO)NC(=O)C2CCCCN2C1=O (stereo not drawn)	inactive	inactive	inactive	inactive	inactive	inactive						
COc1cc2nc(C3CC3)nc(N3CCN(c4ccccc4OC)CC3)c2cc1OC	inactive	inactive	inactive	inactive	inactive	inactive						
CN(C)CCOc1cc(NS(=O)(=O)c2c(Cl)cc(C(F)(F)F)cc2Cl)ccc1Cl	inactive	inactive	inactive	inactive	inactive	inactive						
CC1OC(OC2C(O)COC(O[C@@H]3[C@@H](O)[C@@H](O)[C@H](OC4C(OC(=O)[C@]56CCC(C)(C)CC5C5=CCC7[C@@]8(C)C[C@H](O)[C@H](OC9OC(CO)C(O)C(O)C9O)[C@@](C)(CO)C8[C@H](O)C[C@@]7(C)[C@]5(C)CC6)OCC(O)C4O)O[C@H]3C)C2O)C(O)C(O)C1O (stereo partly drawn)							-4.86% [at 9.52 µM]	-9.45% [at 9.73 µM]	-14.3% [at 11.6 µM]	417% [at 11.5 µM]	-5.56% [at 11.6 µM]	3.65% [at 11.5 µM]
COc1ccc(Sc2ccc(NC(=O)c3ccccc3Cl)cc2C#N)cc1	inactive	inactive	inactive	inactive	inactive	inactive						
CC(C)=CCCC1(C)C2CCC1(C)C(O)C2 (stereo not drawn)	inactive	inactive	inactive	29.9 µM (active)	inactive	inactive						
CC(=O)O[C@@H]1CC[C@@]2(C)C(CC[C@]3(C)C2[C@H](O)C=C2[C@H]4[C@@H](C)[C@H](C)CC[C@]4(C)CC[C@]23C)[C@@]1(C)C(=O)O (stereo partly drawn)	inactive	inactive	inactive	inactive	inactive	inactive						
Cc1cc(-c2ncc(-c3cccnc3)cc2/C=C/c2ccccc2)cnc1-c1cccnc1	18 µM (active)	inactive	inactive	inactive	inactive	inactive						
CC1(C)OC[C@H](NC(=O)Nc2ccc(Br)cc2Br)[C@H](c2ccccc2)O1	inactive	inactive	inactive	inactive	inactive	inactive						
C=CC(=O)N1CC(N2CCN(C(=O)CNc3cc(C4CC4)c(Cl)cc3O)CC2)C1	inactive	inactive	inactive	2.67 µM (active)	inactive	inactive						
Nc1nc2c(ncn2C2OC3COP(=O)(O)OC3C2O)c(=O)[nH]1 (stereo not drawn)	inactive	inactive	inactive	inactive	inactive	inactive						
CNC(C)C(=O)NC(C(=O)N1CCCC1C(=O)Nc1snnc1-c1ccccc1)C1CCCCC1 (stereo not drawn)	inactive	inactive	inactive	inactive	inactive	inactive						
Cn1ncc(Cl)c1-c1cc(C(=O)N[C@H](CN)Cc2ccc(F)c(F)c2)sc1Cl	inactive	inactive	inactive	inactive	inactive	inactive						
Cc1ccc(OC[C@H](O)[C@H](C)NC(C)C)c2c1CCC2	inactive	inactive	inactive	inactive	inactive	inactive						
COc1ccccc1N1CCN(CC[C@@](C)(C(=O)C2CCCCC2)c2ccccc2)CC1	inactive	inactive	inactive	inactive	inactive	inactive						
C=C(C)C(=O)O[C@H]1[C@H]2C(=C)C(=O)O[C@@H]2/C=C(\CO)CC/C=C(/C=O)[C@@H]1O	inactive	inactive	inactive	inactive	inactive	inactive						
CC(C)[C@@H](c1ccc(C(F)(F)F)cc1CN(Cc1cc(C(F)(F)F)cc(C(F)(F)F)c1)c1nnn(C)n1)N1CCC(C(=O)O)CC1	inactive	inactive	inactive	inactive	inactive	inactive						
Cc1ccnn1-c1ccc(C(=O)N2CCN(S(=O)(=O)c3ccc(Cl)c(C(F)(F)F)c3)CC2)cc1	inactive	inactive	inactive	inactive	inactive	inactive						

Compound	Potency [1]	Potency [2]	Potency [3]	Potency [4]	Potency [5]	Potency [6]	activity, negative = inhibition [1]	activity change, negative = inhibition [2]	activity change, negative = inhibition [3]	activity change, negative = thiol reactive [4]	activity, negative = inhibition [5]	redox activity (% of DA3003) [6]
O=C(N[C@H]1CCC[C@H](CO)C1)C1CCN(c2nc3cc(Cl)c(-c4ccc(Cl)cc4)cc3o2)CC1	inactive	inactive	inactive	inactive	inactive	inactive						
COc1cc(/C=C2\CC[C@H]3COC[C@@H](c4cc(F)c(F)c(F)c4)N3C2=O)ccc1-n1cnc(C)c1	inactive	inactive	inactive	inactive	inactive	inactive						
CC(=O)N1CCN(CCOc2ccc(C3CCN(C4=Nn5c(nnc5C(F)(F)F)CC4)CC3)cc2)CC1	inactive	inactive	inactive	inactive	inactive	inactive						
CCCC(=O)C1(c2ccccc2)CCN(C(=O)[C@@H](Cc2ccc(OC)cc2)NC(=O)[C@@H](N)Cc2cncn2C)CC1	inactive	inactive	inactive	inactive	inactive	inactive						
Cc1[nH]c2ccccc2c1CCNC(=O)c1cccs1	inactive	inactive	inactive	8.44 µM (active)	inactive	inactive						
C/C=C(\C)C(=O)O[C@H]1C=CC(=O)O[C@H]1/C=C/[C@@H](O)[C@H](C)O	inactive	inactive	inactive	inactive	inactive	inactive						
COc1ccc([C@H]2OC[C@H]3O[C@@H](O[C@H]4[C@@H]2NC[C@@H]4O)[C@H](O)[C@H]3O)cc1	inactive	inactive	inactive	inactive	inactive	inactive						
C=C(C)C(=O)OC1CC(CO)CCC/C(CO)=C/C2OC(=O)C(=C)C21 (stereo not drawn)	inactive	inactive	inactive	inactive	inactive	inactive						
CC(C)c1ccccc1OC(=O)NCCc1ccc2ccccc2c1	inactive	inactive	inactive	inactive	inactive	inactive						
N#Cc1ccc(COc2ccc(-c3cccc4nc(NC(=O)C5CC5)nn34)cc2)cn1	inactive	inactive	inactive	inactive	inactive	inactive						
C[C@H]1CC[C@@]2(OC1)O[C@H]1CC3[C@@H]4CC[C@@H]5C[C@@H](O[C@@H]6O[C@H](CO)[C@@H](O[C@@H]7O[C@@H](C)[C@H](O)[C@@H](O)[C@H]7O)[C@H](O)[C@H]6O[C@@H]6O[C@H](CO)[C@@H](O)[C@H](O)[C@H]6O)CC[C@]5(C)C4CC[C@]3(C)[C@H]1[C@@H]2C (stereo partly drawn)	inactive	inactive							0.648% [at 11.6 µM]	131% [at 11.5 µM]	2.19% [at 11.6 µM]	-5.48% [at 11.5 µM]
C[C@H]1[C@H](/C=C/c2ccc(-c3ccccc3C#N)cn2)[C@@H]2[C@@H](C)OC(=O)[C@@H]2C[C@@H]1C	inactive	inactive	inactive	inactive	inactive	inactive						
CC1=CC2/C=C(\C)CCC3OC(C)(C)OC3CCC(=O)C23C(=O)NC(CC(C)C)C3C1C (stereo not drawn)	inactive	inactive	inactive	inactive	inactive	inactive						
CC(C)(O)c1ccn2c(-c3ccc(F)c(-c4ccc(F)cc4C#N)c3)cnc2c1F	inactive	inactive	inactive	inactive	inactive	inactive						
NC(=O)C1=CC2C3C=CC2C(OC3=O)O1 (stereo not drawn)	inactive	inactive	inactive	15.8 µM (active)	inactive	inactive						
Cc1cnn(-c2ccccc2)c1NC(=O)COCc1ccccc1	inactive	inactive	inactive	inactive	inactive	inactive						
CC(C)(Cc1ccccc1)NCC(O)c1ccc(O)c(NS(C)(=O)=O)c1 (stereo not drawn)	inactive	inactive	inactive	inactive	inactive	inactive						
CCCCC1CCC(c2nc(-c3ccncc3)no2)CC1 (stereo not drawn)	inactive	inactive	inactive	inactive	inactive	inactive						
CC(=O)NC(C(=O)O[C@H]1CCC(C)(C)[C@@H]2CC=C3C(=O)OCC3(O)[C@@]12C)C(C)C (stereo partly drawn)	inactive	inactive	inactive	inactive	inactive	inactive						
C=C1C(=O)O[C@@H]2C[C@H](C)C3=CC(=O)[C@H](O)[C@@]3(C)C[C@H]12	inactive	inactive	inactive	11.9 µM (active)	inactive	inactive						
COc1ccc(-c2cc3onc(-c4ccncc4)c3c(=O)n2C)cc1	inactive	inactive	1.9 µM (active)	inactive	inactive	inactive						
O=C(NCCN1CCC(n2c(=O)[nH]c3ccccc32)CC1)c1cc2cc(F)ccc2[nH]1	inactive	inactive	inactive	inactive	inactive	inactive						
Cc1nc(C#Cc2ccnc(Cl)c2)c(C)n1-c1ccc(OC(F)(F)F)cc1	inactive	inactive	inactive	inactive	inactive	inactive						
FC(F)(F)c1ccc(/C=C/c2nc(COc3ccc(CCCCn4ccnn4)cc3)co2)cc1	inactive	inactive	inactive	inactive	inactive	inactive						
